Test results from PubChem BioAssay AID1159580 (chemical genetic matrix, 2015).
Values joined by “and” are separate entries in the source; they are usually repeats but may differ in a detail not shown here. Equal values may be shown once. The whole screen tested about 5,500 compounds, of which about 2,000 (36%) were called active. Roughly 18% stayed inconclusive and do not appear here. Rule as the data show it: active = normalized growth mostly below about 0.91 (no sharp cut-off); inconclusive = no clear call, values can overlap the other calls; inactive = mostly above about 0.92. The list shows a part of the results.

Assay: chemical genetic growth profiling, strain panel (AID 1159580);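 also: tested at 20 µM; growth read once vehicle control cultures reached saturation at 30 °C; 1 = growth at the plate median or of vehicle wells; lower values mean less growth of the strain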
Conditions: S. cerevisiae deletion strains, growth OD

Measured: normalized growth

COc1ccccc1OCCNCC(O)COc1cccc2[nH]c3ccccc3c12 (stereo unspecified)
inactive: locus YAL013W, strain DEP1, stronger effect = lower value 0.999 | locus YAL021C, strain ccr4, stronger effect = lower value 1.01 | locus YAL026C, strain drs2, stronger effect = lower value 1.01 | locus YAL030W, strain snc1, stronger effect = lower value 1.02 | locus YBR009C, strain hhf1, stronger effect = lower value 1.02 | locus YBR021W, strain FUR4, stronger effect = lower value 0.988 | locus YBR023C, strain chs3, stronger effect = lower value 1.01 | locus YBR171W, strain sec66, stronger effect = lower value 1.02 | locus YBR229C, strain ROT2, stronger effect = lower value 1 | locus YBR231C, strain swc5, stronger effect = lower value 0.993 | locus YBR279W, strain paf1, stronger effect = lower value 1 | locus YCL011C, strain gbp2, stronger effect = lower value 1.01 | locus YCL016C, strain dcc1, stronger effect = lower value 1.03 | locus YCL029C, strain bik1, stronger effect = lower value 1.02 | locus YCL069W, strain vba3, stronger effect = lower value 1.01 | locus YCR088W, strain abp1, stronger effect = lower value 1.04 | locus YDL005C, strain med2, stronger effect = lower value 1.02 | locus YDL035C, strain GPR1, stronger effect = lower value 0.98 | locus YDL040C, strain nat1, stronger effect = lower value 1.02 | locus YDL074C, strain BRE1, stronger effect = lower value 0.957 | locus YDL101C, strain DUN1, stronger effect = lower value 1.01 | locus YDL134C, strain PPH21, stronger effect = lower value 1 | locus YDL185W, strain tfp1, stronger effect = lower value 1.01 | locus YDL192W, strain arf1, stronger effect = lower value 1.02 | locus YDR001C, strain nth1, stronger effect = lower value 1.01 | locus YDR069C, strain doa4, stronger effect = lower value 1 | locus YDR101C, strain arx1, stronger effect = lower value 1.01 | locus YDR137W, strain rgp1, stronger effect = lower value 1.05 | locus YDR150W, strain NUM1, stronger effect = lower value 1 | locus YDR159W, strain sac3, stronger effect = lower value 1.04 | locus YDR162C, strain NBP2, stronger effect = lower value 0.974 | locus YDR195W, strain ref2 1 | locus YDR297W, strain sur2, stronger effect = lower value 1.01 | locus YDR318W, strain mcm21, stronger effect = lower value 1.01 | locus YDR334W, strain swr1, stronger effect = lower value 1.03 | locus YDR335W, strain msn5, stronger effect = lower value 1 | locus YDR388W, stronger effect = lower value 1.01 | locus YDR392W, strain spt3, stronger effect = lower value 1.01 | locus YDR502C, strain sam2, stronger effect = lower value 1 | locus YEL003W, strain gim4, stronger effect = lower value 1.02 | locus YEL037C, strain rad23, stronger effect = lower value 1 | locus YEL061C, strain CIN8 (second series), stronger effect = lower value 1 | locus YEL061C, strain CIN8, stronger effect = lower value 0.997 | locus YER015W, strain faa2, stronger effect = lower value 1.02 | locus YER016W, strain bim1, stronger effect = lower value 0.986 | locus YER110C, stronger effect = lower value 1.02 | locus YER111C, strain swi4, stronger effect = lower value 1.02 | locus YER155C, strain BEM2 (second series), stronger effect = lower value 1.02 | locus YER155C, strain BEM2, stronger effect = lower value 0.986 | locus YER167W, strain BCK2, stronger effect = lower value 1 | locus YFR010W, strain ubp6, stronger effect = lower value 1.02 | locus YGL078C, strain dbp3, stronger effect = lower value 1.02 | locus YGL086W, strain mad1, stronger effect = lower value 1.01 | locus YGL167C, strain pmr1, stronger effect = lower value 1.02 | locus YGL173C, strain kem1, stronger effect = lower value 1.03 | locus YGL227W, strain vid30, stronger effect = lower value 1.01 | locus YGL240W, strain doc1, stronger effect = lower value 1.02 | locus YGL248W, strain PDE1, stronger effect = lower value 1.01 | locus YGL253W, strain hxk2, stronger effect = lower value 1.02 | locus YGR078C, strain PAC10, stronger effect = lower value 0.968 | locus YGR135W, strain pre9, stronger effect = lower value 1.01 | locus YGR229C, strain SMI1, stronger effect = lower value 0.957 | locus YGR252W, strain gcn5, stronger effect = lower value 0.948 | locus YHR013C, strain ard1, stronger effect = lower value 1.03 | locus YHR027C, strain rpn1, stronger effect = lower value 0.994 | locus YHR030C, strain SLT2, stronger effect = lower value 1.01 and 0.992 | locus YHR079C, strain IRE1 (second series), stronger effect = lower value 1.02 | locus YHR079C, strain IRE1, stronger effect = lower value 0.999 | locus YHR094C, strain hxt1, stronger effect = lower value 1.01 | locus YHR129C, strain ARP1, stronger effect = lower value 1.01 | locus YHR142W, strain chs7, stronger effect = lower value 1.03 | locus YHR200W, strain rpn10, stronger effect = lower value 1.02 | locus YIL066C, strain RNR3, stronger effect = lower value 1 | locus YIL073C, strain SPO22, stronger effect = lower value 1.11 | locus YIL125W, strain kgd1, stronger effect = lower value 1.02 | locus YIR030C, strain dcg1, stronger effect = lower value 1.02 | locus YJL092W, strain hpr5, stronger effect = lower value 1.01 | locus YJL095W, strain BCK1 (second series), stronger effect = lower value 1.02 | locus YJL095W, strain BCK1, stronger effect = lower value 0.976 and 1.01 | locus YJL115W, strain asf1, stronger effect = lower value 1.01 | locus YJL129C, strain trk1, stronger effect = lower value 1.02 | locus YJL134W, strain LCB3, stronger effect = lower value 1 | locus YJL154C, strain vps35, stronger effect = lower value 1.01 | locus YJL164C, strain tpk1, stronger effect = lower value 1.02 | locus YJL166W, strain qcr8, stronger effect = lower value 1.03 | locus YJL168C, strain set2, stronger effect = lower value 1.01 | locus YJL187C, strain SWE1 (second series), stronger effect = lower value 1.01 | locus YJL187C, strain SWE1, stronger effect = lower value 1.01 | locus YJR043C, strain POL32, stronger effect = lower value 0.998 | locus YJR066W, strain TOR1, stronger effect = lower value 0.935 | locus YJR075W, strain HOC1, stronger effect = lower value 0.983
